About 11,000 (3.1%) of roughly 360,000 compounds were called active. Roughly 2% stayed inconclusive and do not appear here. For the sample, actives were picked, then their nearest neighbours and some compounds at random. Unmarked numbers belong to inactive results. No stated cut-off is given here; in the data, active means fluorescence intensity above about 16000; inconclusive means no clear call, values can overlap the other calls; inactive means below that.

The assay in a line: compound fluorescence in toxin protease inhibitor counterscreen, primary screen, artefact control for toxin protease inhibitor project, biochemical, multiplex microsphere, HTS (AID 624483). Particulars: compound autofluorescence counterscreen, microsphere flow cytometry; stronger effect = higher value. In general terms: A counterscreen serves to expose hits that act by an unwanted route or on another target.
For the compound `O=C(/C(=N\O)n1cncn1)c1ccc(Br)cc1Br`, the fluorescence intensity is 21600 (active).

As to `Nc1c(-c2ccccc2)nnn1Cc1ccccc1`, the fluorescence intensity is 5560. For `COc1ccc(S(=O)(=O)NC(=O)C2(C)CCN2C(=O)c2ccccc2CCc2ccccc2)cc1` (configuration not stated), the fluorescence intensity is 3970.

On to `CCn1cc(C(=O)N2CC=C(c3ccccc3)CC2)c(=O)c2ccc(C)nc21`, for which the fluorescence intensity is 11100. Take `Cc1nccn1-c1ccc(NC(=O)[C@H]2O[C@@H](n3ccc(=O)[nH]c3=O)[C@H](O)[C@@H]2O)cc1`: the fluorescence intensity is 5140. The value for `O=[N+]([O-])c1ccc(C2C3C(c4ccccc4)=NC4(CCCCC4)N32)cc1` (configuration not stated) was 7680; that for `COC(=O)C1C(=O)NCC1c1ccc(OC)cc1` (configuration not stated) was 17100 (active). The value for `Cc1ccc(S(=O)(=O)CCC(=O)OCC(=O)NCCc2ccc(S(N)(=O)=O)cc2)cc1` was 5910. The value for `CCOC(=O)N1CCN(C(=S)Nc2ccc(C)cc2C)CC1` was 2140; that for `Cc1cc(C)n2nc(SCC(=O)NC(=O)NCc3ccco3)nc2n1` was 3150. `Cc1ccc(SCC(=O)NC(=O)NCc2ccco2)c(C)c1`: the fluorescence intensity was 19200 (active). Regarding `CCC1CCCCN1S(=O)(=O)Cc1ccccc1Cl` (configuration not stated), the fluorescence intensity is 5020. The value for `O=C(CSCc1ccccc1)Nc1ccccc1` was 3440. The value for `COC(C[C@@H](O)[C@H](C)[C@H](O)COCc1ccccc1)OC` was 4260; that for `CSc1ncnc2c1ncn2CCCNCC1CCCCC1` was 3580. The value for `O=S(=O)(NC1CC2CCC1C2)c1ccc(Cl)cc1` (configuration not stated) was 3140.

Take `Nc1ccccc1-c1nc2ccncc2[nH]1`: the fluorescence intensity was 3770. `O=C(NC(c1ccc(Cl)cc1)c1cnccn1)C1CCN(Cc2ccc(Cl)cc2)CC1` (configuration not stated): the fluorescence intensity was 4620. The value for `O=C(Nc1ccc(-c2nnc(-c3ccccc3)o2)cc1)C1CCCO1` (configuration not stated) was 23500 (active); that for `CCOC(=O)C1C(=O)C=C(c2ccc(OC)cc2)CC1c1ccco1` (configuration not stated) was 2300; that for `CC(C)C1Cc2[nH][nH]c(=O)c2C(c2ccc(Cl)cc2)O1` (configuration not stated) was 5700. For the compound `NC(=O)COC(=O)c1cc(S(=O)(=O)N2CCN(c3ccccc3)CC2)ccc1Cl`, the fluorescence intensity was 2210.

As for `CCOC1=C2[C@@H](CN(S(=O)(=O)c3ccc(C)cc3)[C@H]2c2ccccc2F)[C@H]2C(=O)N(Cc3ccccc3)C(=O)[C@H]2C1`, the fluorescence intensity is 4840. The value for `C=CCn1c(SCC(=O)NCc2ccccc2)nnc1-c1cc(Br)ccc1O` was 20700 (active); that for `CC(=O)c1nn(-c2ccccc2)c(=Nc2ccccc2)cc1C` was 4100. The value for `COC(=O)c1ccc2nc(-c3cccc(Br)c3)c(Cc3ccc(OC)cc3C)n2c1` was 5220; that for `O=C(COC(=O)c1n[nH]c2ccccc12)Nc1ccccc1Br` was 3780. The value for `Cc1ccc(S(=O)(=O)NCc2nc3ccccc3c(=O)n2N)cc1` was 23000 (active).

For the compound `COc1cccc2cc(C(=O)N3CCN(C(=O)c4ccccc4)CC3)c(=O)oc12`, the fluorescence intensity was 2640. Turning to `Cc1ccccc1C1CC(c2cccs2)=NN1S(C)(=O)=O` (configuration not stated), the fluorescence intensity is 6430. The value for `O=C(NC1(C(F)(F)F)NC(=O)N(Cc2cccnc2)C1=O)c1ccccc1Cl` (configuration not stated) was 21200 (active). On to `CC1(C(=O)OCC(=O)Nc2ncc(Cl)cc2Cl)CC1(Cl)Cl` (configuration not stated), for which the fluorescence intensity is 4330.

For `Nn1c(Cc2cccc3ccccc23)nnc1SCC(=O)N1CC(=O)Nc2ccccc21`, the fluorescence intensity was 3230.

Take `COc1cccc(OCC(=O)NNC(=O)c2cnccn2)c1`: the fluorescence intensity was 2360.

As for `Cn1c(=O)c2c(nc(Br)n2CCSc2nc3ccccc3o2)n(C)c1=O`, the fluorescence intensity was 20900 (active). `O=C(Nc1cc(=O)[nH]c2ncnn12)c1ccccc1Cl`: the fluorescence intensity is 16500 (active). On to `O=C(NCc1cccnc1)c1cc(C2CCCN(C(=O)C3CCCCC3)C2)on1` (configuration not stated), for which the fluorescence intensity is 3680. On to `Cn1ncc2c(Nc3cccc4ccccc34)ncnc21`, for which the fluorescence intensity is 3210. The value for `O=C(CCC1CCCN(Cc2ccc(O)c(Cl)c2)C1)NCc1ccccc1F` (configuration not stated) was 4480; that for `CCc1nc2c(OCC(N)=O)cccn2c1N(C)C(=O)c1ccc(OC)cc1` was 3440. For `CCCS(=O)(=O)Nc1c(C(=O)O)[nH]c2ccccc12`, the fluorescence intensity is 10100.

As for `CCOc1ccc(CCN2C(=O)C(=O)N([C@@H](CC(C)C)CN3CCC[C@H]3CN3C(=O)C(=O)NC[C@@H]3Cc3ccccc3)C[C@@H]2CC(C)C)cc1`, the fluorescence intensity is 4830. The value for `COc1cc2ccccc2cc1C(=O)Nc1ccc(S(=O)(=O)Nc2cc(C)on2)cc1` was 18400 (active); that for `Cc1ccc2[nH]c(=O)c(CN(CC3COCCO3)C(=O)Nc3ccccc3C)cc2c1` (configuration not stated) was 3250.

As for `CCC(C)NC(=O)CSC1=Nc2ccccc2C2=NC(CCC(=O)NCc3ccco3)C(=O)N12` (configuration not stated), the fluorescence intensity is 19500 (active).

Take `Cc1cc(NC(=O)c2cnn3cccnc23)n(-c2ccccc2)n1`: the fluorescence intensity was 19500 (active). As to `CC1(C(=O)NS(=O)(=O)c2ccccc2Cl)CCN1C(=O)c1cccc(F)c1` (configuration not stated), the fluorescence intensity is 2940. The value for `COc1ccc(-n2c(C)cc(C(=O)COC(=O)c3cc(OC)c(OC)cc3NC(=O)c3cccs3)c2C)cc1` was 2450; that for `COCCn1nnnc1CN1CCC(NC(=O)Nc2cccc(OC)c2)CC1` was 24600 (active); that for `O=C(N1CCOCC1)N(Cc1ccccc1)c1ccccn1` was 3710. The value for `O=C1NC[C@H](Cc2ccc(O)cc2)N(C[C@@H]2CCCN2C[C@H](Cc2ccccc2)N2C[C@H](Cc3ccccc3)N(CC3CCCCC3)C(=O)C2=O)C1=O` was 7010.

With `COc1ccc(-c2[nH]nc3c2C(c2ccncc2)C(C#N)=C(N)O3)cc1` (configuration not stated), the fluorescence intensity was 3830. On to `CC(C)C[C@@H](COCc1ccc(Cl)cc1)N1CCN(C(=O)c2ccc(Cl)cc2Cl)CCC1=O`, for which the fluorescence intensity is 4700. In the case of `Cc1ccc(-c2nc(C)sc2CC(=O)OCC(=O)Nc2c(F)cccc2F)cc1`, the fluorescence intensity is 2600. The value for `Clc1ccccc1SCc1nc2ccccc2[nH]1` was 24700 (active). As for `CCOC(=O)CSc1nnc(CNC(=O)c2ccco2)n1-c1ccc(F)cc1`, the fluorescence intensity was 8100. The value for `Cc1ccc(-n2nc3cc(Cl)c(NC(=O)c4ccco4)cc3n2)cc1` was 20600 (active); that for `CCOc1cc2[nH]c(=O)n(Cc3ccc(C(=O)NCCCN4CCCC4=O)cc3)c(=O)c2cc1OCC` was 4740; that for `CC(=O)NS(=O)(=O)c1ccccc1` was 6630. As to `COC(=O)c1ccc(NC(=O)c2ccccc2NS(=O)(=O)c2ccccc2)cc1`, the fluorescence intensity was 20200 (active). The value for `CCCNC(=O)c1cc(C2CCCCN2S(=O)(=O)c2ccc(C#N)cc2)on1` (configuration not stated) was 3490; that for `Cc1noc(C)c1C(=O)NCCc1ccc(S(N)(=O)=O)cc1` was 4000; that for `Cc1ccc(C)c(S(=O)(=O)N2CCN(c3ncnc4sccc34)CC2)c1` was 3890. The value for `Cc1ccc(-c2csc3nnc(SCC(=O)NCc4ccco4)n23)cc1` was 16800 (active); that for `CC(=O)N/N=C(\C)c1ccc(Br)cc1Br` was 4300; that for `Cc1cc(Br)cn2c(Cc3ccccc3C(F)(F)F)c(-c3ccc(Cl)cc3)nc12` was 5850. As to `O=C(NCc1ccco1)c1cc2sccc2n1Cc1ccc(F)cc1`, the fluorescence intensity is 20800 (active). On to `CN1OC[C@@H]2CN(C(=O)c3cccnc3)[C@H](c3ccc(N4CCCCC4)cc3)C[C@@H]21`, for which the fluorescence intensity is 4430. In the case of `Cc1ccc2c(C)c(C(=O)N(C)Cc3ccncn3)oc2c1C`, the fluorescence intensity was 5730.

Consider `CN(C(=O)Cn1nnc(-c2ccc(F)cc2)n1)C1CCS(=O)(=O)C1` (configuration not stated), for which the fluorescence intensity was 6480.

As for `COc1cccc(-c2cc3nc(NCc4ccccc4OC)n(C)c(=O)c3s2)c1`, the fluorescence intensity was 2860. On to `Fc1cccc(Cc2c(-c3ccc(Cl)cc3)nc3ccc(Cl)cn23)c1`, for which the fluorescence intensity is 8180. The value for `COCc1cccc(-c2csc(C(O)c3ccc(F)cc3)n2)c1` (configuration not stated) was 3440. The value for `Cc1sc2ccccc2c1CNC[C@H]1O[C@@H](n2ccc(=O)[nH]c2=O)[C@H](O)[C@@H]1O` was 6010. The value for `O=P(c1cccs1)(c1cccs1)c1cccs1` was 22500 (active). Take `CCCCn1nnnc1C(c1cccc(OC)c1OC)N1CCN(C/C=C/c2ccccc2)CC1` (configuration not stated): the fluorescence intensity is 5960. In the case of `COc1ccc(C(=O)NC(=S)N2CCCCC2c2cccnc2)cc1OC` (configuration not stated), the fluorescence intensity was 4080. The value for `Cn1c(-c2ccc(F)cc2)cnc1SCC(=O)NCc1ccco1` was 9840. As for `CCOC(=O)N1CCC(NC(=O)C(C)n2c3ccccc3c3cnn(C)c(=O)c32)CC1` (configuration not stated), the fluorescence intensity is 3150. Consider `Cc1nc(SCC(=O)N2CCc3ccccc3C2)c2c(C)c(C)sc2n1`, for which the fluorescence intensity is 5870.

As for `CCN(CC(=O)Nc1ccc2c(c1)OCCO2)Cc1cc(=O)oc2cc(C)c(C)cc12`, the fluorescence intensity was 10100. The value for `O=C(NCC1CCCO1)c1cc2c(s1)CCCC2` (configuration not stated) was 8290; that for `CC(=O)NN=C(C)c1ccc(NC(=O)C2CC2)cc1` was 3420; that for `COc1cc(CNc2ncnc3c2ncn3[C@H]2CN(Cc3cccs3)C[C@@H](CO)O2)cc(OC)c1OC` was 2940. In the case of `O=C(CSc1nc2ccccc2c(=O)n1Cc1ccc(F)cc1)NCC1CCCO1` (configuration not stated), the fluorescence intensity is 6760. The value for `C=CCn1c2c(c3ccccc31)CCC2` was 6080; that for `COC(=O)c1ccc(C)c(NC(=O)Cn2c(C)csc2=O)c1` was 3770; that for `Cc1ccc(C(=O)N2CCCC2)c(F)c1F` was 24700 (active). The value for `COc1ccc(C(C#N)=C2C=CC(=NO)c3ccccc32)cc1` was 5680.

Turning to `CCOc1ccc(C(=O)NCCCN2CCCC2=O)cc1`, the fluorescence intensity was 3040. Take `CC(=O)C1=C(O)C(=O)N(c2ccc(S(N)(=O)=O)cc2)C1c1ccccc1F` (configuration not stated): the fluorescence intensity is 2660. As to `CCOC(=O)N1CCN(C(=O)c2cn(C)c3ccc(S(=O)(=O)N(CC)CC)cc3c2=O)CC1`, the fluorescence intensity is 2950.

Source of the values: PubChem BioAssay AID624483 (NMMLSC, 2012).
